# Shown are actives, neighbours in structure and some others; about 1.2% of the full set was active somewhere.
# RGS4-Gao reg: modulators of RGS4 binding to Galphao, primary screen, biochemical, multiplexed bead flow cytometry; Guanine nucleotide-binding protein G(o) subunit alpha (Homo sapiens), P09471; actives lie on both sides; binding response (% of control), % at 10 µM; 0.33% of 220,000 active; in the data active = binding response below about 49% or above about 150%; inactive = in between;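 note: fluorescent Galphao activated with aluminum fluoride binding bead-coupled RGS4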
# Target sequence (P09471 whole entry, looked up): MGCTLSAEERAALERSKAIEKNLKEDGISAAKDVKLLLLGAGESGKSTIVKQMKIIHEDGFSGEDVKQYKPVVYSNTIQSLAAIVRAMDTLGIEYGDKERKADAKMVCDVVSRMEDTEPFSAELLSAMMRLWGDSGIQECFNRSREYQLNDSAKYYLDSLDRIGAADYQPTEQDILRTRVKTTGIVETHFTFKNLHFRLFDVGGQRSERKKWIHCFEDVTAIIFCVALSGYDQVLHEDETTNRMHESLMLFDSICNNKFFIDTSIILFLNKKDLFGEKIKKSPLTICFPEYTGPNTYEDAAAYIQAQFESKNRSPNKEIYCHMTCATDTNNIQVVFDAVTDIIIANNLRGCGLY
# RGS7-Gao: RGS7-Galphao binding modulators, primary screen, biochemical, multiplexed bead flow cytometry; Guanine nucleotide-binding protein G(o) subunit alpha (Homo sapiens), P09471; actives lie on both sides; binding response (% of control), % at 10 µM; 0.35% of 220,000 active; AID 1439, 2008; in the data active = binding response below about 49% or above about 150%; inconclusive = no clear call, values can overlap the other calls; inactive = in between;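 note: fluorescent Galphao held in activated GDP-AlF4 state binding bead-coupled RGS7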
# Avidin fluor: green autofluorescence of compounds with avidin beads – biophysical, 488/530 nm, flow cytometry, artefact control, profiling panel; compound fluorescence 488/530 nm; hits give high values; 0.38% of 220,000 active; fluorescence (KMESF) at 10 µM; AID 1775, 2009; in the data active = fluorescence above about 47
# GSH fluor: compound fluorescence on glutathione beads, profiling panel, artefact control, biophysical, 488/530 nm, flow cytometry | GSH beads flow cytometry, compound fluorescence 488/530 nm; hits give high values | fluorescence (KMESF) at 10 µM | 0.25% of 190,000 active | AID 1776, 2009; in the data active = fluorescence above about 89;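 note: glutathione beads carrying GST-tagged Bcl family fusion proteins plus one bare bead set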
# RGS16-Gao: modulators of RGS16 binding to Galphao, primary screen, biochemical, human proteins, multiplexed bead flow cytometry. Regulator of G-protein signaling 16 (Homo sapiens) + Guanine nucleotide-binding protein …. bead-based flow cytometry RGS16-Galphao binding, fluorescence; actives lie on both sides. binding response (% of control), % at 10 µM. 0.38% of 220,000 active. AID 1441, 2008;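 note: Galphao activated by GDP with aluminum fluoride before binding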
# RGS8-Gao reg: RGS8-Galphao binding modulators, primary screen, biochemical, multiplexed bead flow cytometry; Guanine nucleotide-binding protein G(o) subunit alpha (Homo sapiens), P09471; actives lie on both sides; response (percent of control binding), % at 10 µM; 0.34% of 220,000 active; AID 1423, 2008; in the data active = response below about 60% or above about 140%; inactive = in between;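 note: Galphao activated as the GDP aluminium fluoride complex binding bead-coupled RGS8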
# RGS-Gao: modulators of RGS–Galpha-o binding, primary screen, biochemical, multiplexed beads, flow cytometry, RGS4/7/8/16/19; shares compounds with RGS16-Gao; multiplexed bead flow cytometry; RGS4–Galpha-o binding response, % at 10 µM; 99% of 1,600 active;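 note: fluorescently labeled Galpha-o bound to GDP with aluminium fluoride binding biotinylated RGS beads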
# Biotin-avidin: disruption of biotin probe capture by avidin, counter-screen for RGS protein interaction modulators, biochemical, flow cytometry, bead-based | AID 1783, 2009 | shares compounds with RGS16-Gao | inhibition, % at 10 µM | 1,700 tested, under 10 active | streptavidin beads, fluorescein-biotin binding;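 active = inhibition above 50%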;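 note: median green fluorescence of gated singlet beads compared with DMSO control wells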
# RGS8-Gao confirm: RGS8-Galphao binding modulators, confirmation, biochemical, multiplexed bead flow cytometry, single concentration; shares compounds with RGS16-Gao; bead-based flow cytometry RGS8-Galphao binding, fluorescence; actives lie on both sides; binding response (% of control), % at 10 µM; 3% of 1,700 active; AID 1836, 2009; in the data active = binding response below about 72% or above about 130%; inactive = in between;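 note: Galphao activated as GDP AlF4 complex before binding bead RGS8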
# RGS7-Gao single: RGS7-Galphao binding modulators, confirmation, biochemical, multiplexed bead flow cytometry, single concentration | response (percent of control binding), % at 10 µM | bead-based flow cytometry RGS7-Galphao binding; actives lie on both sides | AID 1837, 2009 | 7.8% of 1,700 active | shares compounds with RGS16-Gao; in the data active = response below about 75% or above about 130%; inactive = in between;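 note: fluorescent Galphao activated with GDP and aluminum fluoride binding bead-coupled RGS7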
# RGS16-Gao single: modulators of RGS16-Galphao protein binding, confirmation, biochemical, single concentration, multiplexed bead flow cytometry. bead-based flow cytometry; actives lie on both sides. shares compounds with RGS16-Gao. AID 1838, 2009. 4% of 1,700 active. response (% of control binding), % at 10 µM; in the data active = response below about 74% or above about 130%; inactive = in between;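 note: Galphao activated as the GDP aluminium fluoride complex binding bead-coupled RGS16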
# RGS4-Gao confirm: modulators of RGS4-Galphao protein binding, confirmation, biochemical, single concentration, multiplexed bead flow cytometry; shares compounds with RGS16-Gao; actives lie on both sides; binding response (% of control), % at 10 µM; 4% of 1,700 active; in the data active = binding response below about 74% or above about 130%; inactive = in between
# RGS19-Gao single: regulators of RGS19-Galphao binding, confirmation, biochemical, single point, multiplexed bead flow cytometry; shares compounds with RGS16-Gao; bead-based flow cytometry RGS19-Galphao binding; actives lie on both sides; response (percent of control binding), % at 10 µM; 5% of 1,700 active; AID 1841, 2009; in the data active = response below about 50% or above about 160%; inactive = in between
# Target sequence (P09471 whole entry, looked up): as above
# Target sequence (P49795 whole entry, looked up): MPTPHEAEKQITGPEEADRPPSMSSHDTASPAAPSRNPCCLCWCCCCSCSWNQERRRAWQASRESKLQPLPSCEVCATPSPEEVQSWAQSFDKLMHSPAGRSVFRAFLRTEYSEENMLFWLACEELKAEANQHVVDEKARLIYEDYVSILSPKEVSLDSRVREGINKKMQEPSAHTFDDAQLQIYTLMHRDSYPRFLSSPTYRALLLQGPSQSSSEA
# Hits are given with their value; – = inactive; ? = inconclusive; · = not tested or not shown; [ ] = remark or other dose. Unless noted, the rule behind the calls is not given here.
SMILES,RGS4-Gao reg,RGS7-Gao,Avidin fluor,GSH fluor,RGS16-Gao,RGS8-Gao reg,Biotin-avidin,RGS8-Gao confirm,RGS7-Gao single,RGS16-Gao single,RGS4-Gao confirm,RGS19-Gao single,others
Cn1cccc1C1Nc2ccccc2NC2=C1C(=O)CC(C)(C)C2 (configuration not stated),–,–,–,–,–,58,–,–,–,–,–,–,RGS-Gao=60
Cc1cc(C)c(S(=O)(=O)/N=C2/C=C(Sc3ncn[nH]3)C(=O)c3ccccc32)cc1C,–,–,–,–,-0.4,–,·,·,·,·,·,·,RGS-Gao=89.5
Cc1ccc(OCC(=O)Nc2ccc(N3CCN(C(=O)c4ccco4)CC3)cc2)cc1,–,–,–,–,–,–,·,·,·,·,·,·,
O=C(CN1C(=O)NC2(CCCCCCC2)C1=O)N1CCN(C(=O)c2ccco2)CC1,–,–,–,–,199[activator],–,–,–,–,–,–,–,RGS-Gao=120
COCCN(C)C(=O)CC1C(=O)NCCN1CC(c1ccccc1)c1ccccc1 (configuration not stated),–,–,–,–,–,–,·,·,·,·,·,·,
COc1ccc(C(=O)c2ccccc2)c(OCC(=O)NC2CC2)c1,–,–,–,–,–,–,·,·,·,·,·,·,
CCCC(=O)NCn1nnc(-c2ccc(Cl)cc2)n1,346[activator],295[activator],50,–,273[activator],–,–,–,–,–,–,–,
COc1ccc(Cn2c(CCC(=O)Nc3ccc(C)cc3)nc3cccnc32)cc1,156.0[activator],–,53,–,–,–,–,–,–,–,–,–,
COc1ccc(CNC(=O)C2CCC(CNc3c(N4CCCCC4)c(=O)c3=O)CC2)cc1 (configuration not stated),20,?,–,·,14,24,–,–,–,–,–,–,
O=C1C2CC(O)CN2C(=S)N1Cc1ccccc1 (configuration not stated),–,?,–,·,–,–,·,·,·,·,·,·,
CSc1nncc(/C(C)=N/O)n1,–,–,–,–,–,–,·,·,·,·,·,·,
CCCCN=Cc1c(C)[nH]n(-c2ccccc2)c1=S,–,–,–,–,–,–,·,·,·,·,·,·,
Cc1cc(C)c(C(=O)OCCNC(=O)c2cccnc2)cc1C,–,184[activator],215,–,–,–,–,–,–,–,–,–,RGS-Gao=122
O=C(NCCN1CCN(S(=O)(=O)c2ccc([N+](=O)[O-])cc2)CC1)C(=O)Nc1ccccc1,–,221[activator],152,–,–,–,–,–,–,–,–,–,RGS-Gao=131
CCOC(=O)N1CCN(C(=O)CN(Cc2ccc(Cl)cc2)S(=O)(=O)c2ccc(C)cc2)CC1,–,–,·,–,·,–,–,–,–,–,–,–,
COc1ccnc(-n2cccc2/C=N/O)c1C#N,–,–,–,–,–,–,·,·,·,·,·,·,
O=C(Nc1cccc([N+](=O)[O-])c1)Nc1cccc([N+](=O)[O-])c1,–,–,–,–,–,–,·,·,·,·,·,·,
CCN1c2cccc3cccc(c23)S1(=O)=O,154.7[activator],155.0[activator],–,–,–,–,–,–,–,–,–,–,
CCOc1ccc(S(=O)(=O)N(C)c2ccc(OCC(=O)NCc3ccc(C(=O)OC)cc3)cc2)cc1,–,–,–,–,–,–,·,·,·,·,·,·,
CNC(=O)C1CC(=O)N(CCCc2ccccc2)C(=Nc2ccccc2)S1 (configuration not stated),–,–,–,–,22,–,–,–,–,–,–,–,RGS-Gao=94
CCN(CC)C(=O)C[n+]1cccc(/C=N/O)c1,–,–,–,–,–,–,·,·,·,·,·,·,
CNc1nc(-c2ccc3c(c2)CCN3C(=O)c2ccc(F)cc2)cs1,–,–,–,–,–,–,·,·,·,·,·,·,
CCN(CC(=O)NCc1cccs1)c1ccc(S(=O)(=O)N2CCN(C)CC2)cn1,–,?,–,·,–,–,·,·,·,·,·,·,
Cc1onc(NC(=O)c2ccc(Cl)cc2Cl)c1Br,–,–,–,–,–,–,·,·,·,·,·,·,
COc1ccccc1NC(=O)Cn1c(CCC(=O)O)ccc1-c1ccccc1,–,–,–,–,–,–,·,·,·,·,·,·,
Cc1[nH]n(-c2ccccc2)c(=S)c1C=Nc1ccc([N+](=O)[O-])cc1,–,–,–,–,9.8,–,·,·,·,·,·,·,RGS-Gao=86
Cc1c(NC(=O)Nc2ccc3c(c2)OCO3)c(=O)n(-c2ccccc2)n1C,–,227[activator],149,–,–,–,–,–,–,–,–,–,RGS-Gao=122
OC12CCCCC1C(c1ccc3c(c1)OCO3)N(Cc1ccccc1F)CC2 (configuration not stated),–,158.4[activator],130,–,–,–,–,–,–,–,–,–,RGS-Gao=113.4
Cc1ccc(CN2CCN(/N=C/c3cccnc3)CC2)cc1,–,–,–,–,260.5[activator],–,–,–,–,–,–,–,RGS-Gao=110.4
